A selection: hits, their analogues and other compounds. The true share with any hit is near 19%.
HT1080 IDH1KD tx: toxicity to HT-1080 IDH1 knockdown cells (counter line). 2% of 360,000 active. Potency, µM (highest dose often 46.1 µM), inactives show at the highest dose activity, negative = toxicity, hits mostly cytotoxic. HT-1080 IDH1 knockdown viability, ATP luminescence, 48 h. AID 686971;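 note: potency is the fitted concentration of half-maximal effect; 0% = DMSO wells and -100% = cell-free medium wells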
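After a 2 h attachment period, IDH1KD HT-1080 cells took pin-transferred compound for 48 h at 37 °C; ATP-based luminescence after 10 min room-temperature reagent incubation reported viability.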
TDP1 cell CPT: DT40-hTDP1 cell growth loss with CPT; 12% of 420,000 active; AID 686979; chicken DT40 Tdp1-/-;hTDP1 cells + 20 nM CPT, ATP luminescence, 48 h; Potency, µM (top dose mostly 46.2 µM), without a hit: at the highest dose activity change, negative = growth inhibition, usual class: inhibitors; note: potency is the fitted concentration of half-maximal effect; nearly all actives have a fitted effect of over 55% in size
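Cell growth measured by CellTiter-Glo luminescence after a minimum 48 h, 37 C compound exposure with 20 nM CPT in Tdp1-knockout DT40 cells stably expressing hTDP1, seeded 400/well; qHTS titration format.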
DT40 TDP1 no CPT: qHTS for Inhibitors of human tyrosyl-DNA phosphodiesterase 1 (TDP1): qHTS in cells in absence of CPT | DT40 Tdp1-/- hTDP1 cells, no CPT, ATP luminescence, 48 h | 15% of 420,000 active | Potency, µM (doses to about 46.2 µM), inactives show at the top dose activity change, negative = growth inhibition, hits mostly inhibitors; note: potency is the fitted concentration of half-maximal effect; nearly all actives have a fitted effect of over 55% in size
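Stably hTDP1-transfected Tdp1-null chicken DT40 cells were treated with library compounds minus camptothecin and grown for at least 48 hr at 37 °C, after which cellular ATP was quantified by luminescence.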
IL1B secr inh: inhibitors of inflammasome signaling (IL-1 beta secretion). THP-1 LPS/ATP IL-1B secretion, AlphaLISA, 16 h; hits give low values. activity change, % at 57.5 µM. 4.7% of 360,000 active. AID 743279; in the data active = activity change below about -50%; inconclusive = mostly about -30% to -49%
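Secreted IL-1B measured by AlphaLISA bead assay after 16 h compound exposure of THP-1 cells; compounds (final up to 57.5 uM) added 1 h before LPS (250 ng/mL) and ATP (1.25 mM) stimulation; lower signal means less secretion.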
uPA generation: cell surface uPA generation inhibition; Potency, µM (titrated, usually from 38.3 µM), for inactives: at the highest dose activity change, negative = inhibition, most hits filed as inhibitors; 0.31% of 330,000 active; cell surface uPA generation assay, qHTS; AID 540303; active = well fitted inhibition curve with a large enough effect; inconclusive = small, poorly fitted or top-dose-only effect; inactive = no such curve, though single readings can be large or run the other way; tested in mouse RAW 264.7 cells; note: potency is the fitted concentration of half-maximal effect; nearly all actives have a fitted effect of over 55% in size
HT1080NT lethal: kills 2HG-producing HT-1080-NT fibrosarcoma cells; 1.6% of 360,000 active; HT-1080-NT fibrosarcoma viability, CellTiter-Glo ATP luminescence, 48 h; AID 686970; Potency, µM (top dose mostly 46.1 µM), for the others: at the highest dose activity, negative = less viability, usual class: cytotoxic;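 note: NT is the 2HG producing partner of a matched IDH1 knockdown line; potency is the fitted concentration of half-maximal effect; 0% = DMSO-treated cells and -100% = media-only wells without cells; nearly all actives have a fitted effect of over 55% in size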
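750 cells/well, RPMI + 5% FBS; 2 h settle, compound pin-transfer, 48 h at 37 degrees C. CellTiter-Glo 10 min RT, luminescence. Normalized to DMSO and media-only wells.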
Active calls of the source: *; ? = inconclusive; . = no result given; ! = not confirmed by another sample; [ ] = another dose, or the depositor's remark. Unless noted, calls come from the whole dose curve; as a rule, active = well fitted curve in the direction sought with a large enough effect; inconclusive = small, poorly fitted or top-dose-only effect, or another doubt; inactive = no such curve, though single readings can be large; an effect the other way counts as inactive or inconclusive. Unless noted, % is set by controls: 0 for no effect and ±100 for the full control effect.

SMILES	HT1080 IDH1KD tx	TDP1 cell CPT	DT40 TDP1 no CPT	IL1B secr inh	uPA generation	HT1080NT lethal
Fc1ccc(-c2csc(-c3ccncc3)n2)cc1	-21.1%	16.3%	15.7%	4.5	-1.7%	-25.5%
O=C(c1[nH]c(C(F)(F)F)nc1-c1ccccc1)N1CCc2ccccc2C1	1.3%	0.8%	-22.1%	18.7	.	17.2%
CN(CC(=O)Nc1ccc(Cl)cc1)C(=O)c1cccc(S(=O)(=O)N2CCN(Cc3ccccc3)CC2)c1	-23.7%	5.8µM*	5.17µM*	?	-3.9%	-2.4%
Cc1noc(C)c1NC(=O)N(C)C[C@H]1OCc2cnnn2CCCC(=O)N([C@H](C)CO)C[C@H]1C	-1.4%	-5.2%	-27.9%	0.5	.	4.2%
O=C(N/N=C/c1ccccn1)c1ccc(NC(=O)c2cccc([N+](=O)[O-])c2)cc1	-15.7%	-17.1%	?	4.0	-1.0%	-14.1%
O=C(NCCCN1CCCCC1)C1CCC(CNS(=O)(=O)c2cccc3nsnc23)CC1 (configuration not stated)	7.9%	-3.6%	18.2%	-9.9	-3.4%	-5.9%
CC(=O)N1CCC[C@@]2(CCN(Cc3ccc(C#N)cc3)C2)C1	.	2.1%	-15.7%	.	.	.
Cc1ccc(NC(=O)Cn2c(=O)oc3ccccc32)cc1C	9.9%	2.3%	-1.9%	-8.5	-1.0%	12.3%
O=C(NNc1ccccc1)c1ccc(Cl)c(Cl)c1	-9.5%	-6.4%	-4.0%	-10.2	1.3%	?
O=C(Nc1cccc(NC(=O)c2ccco2)c1)c1cccc(Br)c1	-26.3%	-28.8%	?	-60.8*	-3.3%	?
CCc1ccccc1OCC(=O)NNCC(=O)Nc1cccc(C#N)c1	-5.9%	-25.9%	?	-5.5	-7.1%	-7.7%
CC(C)(C)C(=O)[C@@H]1[C@@H]2C(=O)N(C3CCCCC3)C(=O)[C@@H]2[C@H]2c3ccccc3C=CN12	-8.7%	23.1µM*	?	-12.5	1.1%	-8.6%
Cc1nc2ccc(C(=O)NCCCn3ccnc3)cn2c1N(C)CC1CCCCC1	-29.8%	?	?	?	.	-28.3%
COc1ccc(CNC(=O)CC[C@H]2O[C@@H](n3cnc4c(NC(=O)c5ccccc5)ncnc43)[C@H](O)[C@@H]2O)cc1	14.8%	?	-13.5%	3.3	.	10.6%
COC(=O)N/N=C/c1ccc([N+](=O)[O-])s1	?	13µM*	14.6µM*	-16.7	-10.6%	-0.7%
CC1CC(C)CN(c2nc3c(c(=O)n(C)c(=O)n3C)n2CCSc2nc3ccccc3o2)C1 (configuration not stated)	-3.8%	18.4µM*	14.6µM*	27.4	-3.8%	16.3%
O=c1oc2ccccc2c(NC2CCCCC2)c1NS(=O)(=O)c1ccc(Br)cc1	-15.5%	?	?	-70.6*	-4.7%	-9.7%
Cc1cccc(CCNC(=O)c2nn(C)c3c2CSc2ccccc2-3)c1	.	-26.3%	?	.	.	.
C=CS(=O)(=O)N(Cc1ccccc1Br)[C@H](CO)Cc1ccccc1	?	7.94µM*	7.08µM*	-108.2*	?	?
O=C(c1sc2ccccc2c1Cl)N1CCN(CCc2ccccn2)CC1	14.1%	?	?	3.5	13.8%	-11.0%
CC1CCC(C(C)C)C(OC(=O)Cn2c(-c3ccccc3)[n+](C)c3ccccc32)C1 (configuration not stated)	9.2µM*	0.517µM*	0.461µM*	-102.7*	4.47µM*!	?
Cc1cc(-c2nc3ncccc3o2)ccc1NC(=O)COc1cc(C)c(Cl)c(C)c1	.	-5.1%	1.8%	.	.	.
CCOC(=O)Cn1nc(C)c(NC(=O)COc2ccc(Cl)cc2C)c1C	.	9.2µM*	8.2µM*	.	.	.
CCCCNC(=O)Cn1c(=O)oc2cc(S(=O)(=O)N3CC(C)CC(C)C3)ccc21 (configuration not stated)	-3.4%	11.6µM*	?	-10.5	-9.1%	0.0%
Cc1ccc(S(=O)(=O)Nc2c(NC3CCCCC3)c3ccccc3oc2=O)cc1	-9.2%	?	0.7%	?	0.8%	-1.1%
SMILES	HT1080 IDH1KD tx	TDP1 cell CPT	DT40 TDP1 no CPT	IL1B secr inh	uPA generation	HT1080NT lethal
CCCCNC(=O)C1(C)CCN1C(=O)c1cccnc1Oc1ccccc1 (configuration not stated)	-0.5%	-0.1%	-4.1%	6.6	.	-0.4%
CN(C)c1nc(Cl)nc2c1nc(Cl)n2C1CCCCO1 (configuration not stated)	8.8%	2.8%	-19.3%	27.4	3.9%	10.2%
Cc1cccc(N2CCN(C(=O)C3CCCN(S(=O)(=O)c4c(C)noc4C)C3)CC2)c1C (configuration not stated)	-5.5%	23.1µM*	23.1µM*	-17.6	0.4%	-6.0%
COc1cccc(-c2nc(-c3ccc(NC(=O)c4cccs4)cc3)no2)c1	-22.8%	?	?	-24.2	-2.8%	-13.3%
Cc1c(C)c2ccc(OCC(=O)Nc3ccccn3)cc2oc1=O	0.0%	2.0%	-9.2%	-2.1	6.6%	1.7%
CC(CNC(=O)c1cc(COc2c(F)cccc2F)on1)Oc1cccnc1 (configuration not stated)	0.0%	20.6µM*	14.6µM*	-16.7	4.5%	1.0%
O=C(COC(=O)c1ccccc1NCCO)NNC(=O)c1cccs1	9.7%	-22.3%	?	13.4	0.6%	2.2%
Cc1ccc(-c2nnc(N3CCN(c4ccccn4)CC3)c3ccccc23)cc1	?	?	?	-89.4*	-12.1%	-27.9%
COCCNC(=O)C(c1cccs1)N(C(=O)Cn1nnc2ccccc21)c1ccccc1 (configuration not stated)	18.0%	-15.8%	-8.9%	-1.5	-1.2%	15.7%
COc1ccc2sc(N(Cc3cccnc3)C(=O)c3cccs3)nc2c1	.	20.6µM*	18.4µM*	.	.	.

Screening data: PubChem, National Center for Advancing Translational Sciences (NCATS)
